# PubChem BioAssay (Tox21)
# Records with an inconclusive call do not appear. Values without a mark were called inactive. Calls of active or inactive are those of the source. The call rests on the fitted dose curve; in most records, active means well fitted inhibition curve with a large enough effect in the repeat runs; inconclusive means weak or mixed curves; inactive means no such curve, though single readings can be large or run the other way. Where a SMILES comes first, the peptide text is derived from it. [ ]: non-standard residue; d: D form. pGlu = O=C1CC[C@@H](C(=O)O)N1
# Molecular target: Cytochrome P450 2D6 (Homo sapiens) (UniProt P10635)
# Sequence (P10635 whole entry, looked up): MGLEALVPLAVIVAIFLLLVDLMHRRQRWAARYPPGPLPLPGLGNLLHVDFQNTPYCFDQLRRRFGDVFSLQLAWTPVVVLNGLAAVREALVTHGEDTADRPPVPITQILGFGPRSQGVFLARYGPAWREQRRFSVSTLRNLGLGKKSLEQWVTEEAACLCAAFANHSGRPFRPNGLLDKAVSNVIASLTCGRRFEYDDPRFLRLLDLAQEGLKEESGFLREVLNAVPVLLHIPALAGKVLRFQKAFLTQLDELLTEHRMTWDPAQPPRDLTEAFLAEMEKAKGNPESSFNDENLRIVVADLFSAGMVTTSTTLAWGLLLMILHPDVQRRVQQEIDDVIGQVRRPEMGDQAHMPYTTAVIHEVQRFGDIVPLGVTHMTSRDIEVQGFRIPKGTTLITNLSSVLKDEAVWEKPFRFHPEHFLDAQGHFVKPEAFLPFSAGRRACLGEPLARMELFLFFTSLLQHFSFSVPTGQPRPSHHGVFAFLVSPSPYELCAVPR
# Test: Cytochrome P450 Family 2 Subfamily D Member 6 (CYP2D6) small molecule antagonists: luciferase reporter qHTS assay (AID 1671196); further: nearly all actives have a fitted effect of over 50% in size
# Details: P450-Glo CYP2D6 enzyme assay, luciferin luminescence, 1 h; series mostly up to 115 µM; activity change, negative = inhibition: at the top concentration
# Excerpt: U.S. Tox21 Program National Center for Advancing Translational Sciences [NCATS] U.S. Environmental Protection Agency [EPA] National Institutes of Environmental Health Sciences [NIEHS] National Toxicology Program [NTP] U.S. Food and Drug Administration [FDA] Tox21 Assay Overview: Cytochrome P450 (CYP) enzymes are membrane-bound hemeproteins that play a key role in metabolism of drugs and xenobiotics. Evaluation of the effect of chemicals on CYP isozymes is useful to minimize the adverse drug reactions and toxicities in drug development process. Tox21 chemicals were tested for their effect on CYP enzyme activities by using P450-Glo (TM) screening systems (Promega Corporation, Madison, WI). These systems provide a luminescent method containing proluciferin substrates and are converted to luciferin products by CYP isozymes. The luciferin products formed are detected with a luciferin detection reagent, and the amount of light produced is proportional to CYP activity. P450-Glo (TM) CYP2D6 screening system (Catalog. No. V9890) was used to detect the compounds that interfere in CYP2D6 activity.
# Tox21 Assay Protocol Summary: Two ul of enzyme-substrate mix was dispensed into medium binding white/solid 1536-well plates (Greiner Bio-One North America Inc., Monroe, NC) using a BioRaptr Flying Reagent Dispenser (FRD, Beckman Coulter, Brea, CA). […] The assay plates were incubated at room temperature for 10 min. Then 2 ul of NADPH regeneration solution was added to each well of the assay plates using an FRD and incubated at room temperature for 1 h. The reaction was stopped by adding 4 ul of detection reagent using an FRD and after 20 min incubation at room temperature the luminescence signal was measured using a ViewLux plate reader (Perkin Elmer, Shelton, CT). Data were expressed as relative luminescence units.
# On the % scale 0 is the no-effect control and ±100 the full control effect; potency means the concentration at half of the fitted maximal effect.
Compound,"activity change, negative = inhibition",Potency
CCOC(=O)OC(C)OC1=C(C(=O)Nc2ccccn2)N(C)S(=O)(=O)c2ccccc21 (stereo not given),-1.8% [at 53 µM],
OCCc1ccccn1,-6.28%,
COc1ccccc1OCC1CNC(=O)O1 (stereo not given),1.61% [at 53 µM],
NC(=O)N[C@@H](CCC(=O)O)C(=O)O,0.489% [at 53 µM],
CCCCCCCCCCCCCCCCCCO,0.159% [at 53 µM],
CCCCCC(=O)OCCc1ccccc1,-12.3%,
CCC(C)(CCCC(C)C)OC(C)=O (stereo not given),-2.09%,
CCOC(=O)C1=NOC(c2ccccc2)(c2ccccc2)C1,-69.7%,
O=CN(CCO)CCO,0.82%,
CC(C)(CCC(=O)O)C(=O)O,-5.51%,
COc1c(N2CCNC(C)C2)c(F)cc2c(=O)c(C(=O)O)cn(C3CC3)c12 (stereo not given),-0.411% [at 53 µM],
CC/C=C\CCOC(C)OCC (stereo not given),-4.36% [at 53 µM],
CCOC(=O)C(=O)CCCCCCl,,38.9 µM (active)
CCCCCCCCN1CCCC1=O,-17.1%,
OCCCCCO,-0.01%,
CCCc1ncc(C[n+]2ccccc2C)c(N)n1,-23.1% [at 53 µM],
c1ccc(CCc2ccccc2)cc1,-7.45%,
Cc1ccnc(NS(=O)(=O)c2ccc(N)cc2)n1,-19.1% [at 53 µM],
O=S(=O)(O)c1cc(O)c(O)c(S(=O)(=O)O)c1,-5.57%,
COCCOC[C@H](CC1(C(=O)NC2CCC(C(=O)O)CC2)CCCC1)C(=O)Oc1ccc2c(c1)CCC2 (stereo not given in full),-7.28%,

Compound,"activity change, negative = inhibition",Potency
CCOC(=O)COc1cc(-n2ncc(C(F)(F)F)c(C)c2=O)c(F)cc1Cl,,63.3 µM (active)
O=C(O)CCSCCC(=O)O,-8.42%,
Cc1ncc([C@@H](CCCCCCc2ccc3c(n2)NCCC3)CC(=O)O)cn1,-10.4%,
CCOc1ccc2nc(S(N)(=O)=O)sc2c1,-14.9% [at 53 µM],
CCNC(=O)[C@@H]1CCCN1C(=O)[C@H](CCCN=C(N)N)NC(=O)[C@H](CC(C)C)NC(=O)CNC(=O)[C@H](Cc1ccc(O)cc1)NC(=O)[C@H](CO)NC(=O)[C@H](Cc1c[nH]c2ccccc12)NC(=O)[C@H](Cc1cnc[nH]1)NC(=O)[C@@H]1CCC(=O)N1 ([pGlu]HWSYGLRP-NHEt),-18.9% [at 53 µM],
Cc1coc2ccccc2c1=O,0.624% [at 53 µM],
CC1=NS(=O)(=O)c2cc(Cl)ccc2N1,-2.23% [at 53 µM],
CCCO[Si](OCCC)(OCCC)OCCC,1.38%,
Nc1c2c(nc3c1CCC3)CCCC2,,8.71 µM (active)
CN1[C@@H]2CC[C@H]1CC(OC(=O)C(O)c1ccccc1)C2 (stereo not given in full),-17.7% [at 53 µM],
CC(C(=O)O)c1cccc(Oc2ccccc2)c1 (stereo not given),-0.482% [at 53 µM],
CC(C)C1CCC(O)CC1 (stereo not given),-7.96%,
C=CN1CCCCCC1=O,-1.43%,
CC12CCC(C(=O)C1=O)C2(C)C (stereo not given),0.544%,
CCOC(=O)COC(=O)c1ccccc1C(=O)OCC,-22.1%,
CCCCCCCCCCOc1cc2c(=O)c(C(=O)OCC)c[nH]c2cc1OCC,-50% [at 10.5 µM],
CC1=NN(c2cc(S(=O)(=O)O)ccc2Cl)C(=O)C1N=Nc1ccccc1 (stereo not given),-1.34%,
C[N+]1(C)[C@@H]2CC(OC(=O)[C@H](CO)c3ccccc3)C[C@H]1[C@@H]1O[C@@H]12 (stereo not given in full),-21.4% [at 53 µM],
O=[N+]([O-])c1ccc(/C=N\O)o1,-21.1% [at 53 µM],
CN(C)C(=O)Oc1ccc[n+](C)c1,-0.813% [at 53 µM],
